Source: PubChem BioAssay (EPA / NIEHS)
Active and inactive are the calls of the source. The calls were made as follows: active = hit-call score of the fitted dose curve at least 0.9, where 1 is the maximum; inactive = score below 0.9.

What was measured:
[1] = read-out: TIMP metallopeptidase inhibitor 1 (TIMP1), TIMP1 (gene 7076); assay: BSK_hDFCGF_TIMP1: BioMAP Diversity Plus: hDFCGF Assay for TIMP metallopeptidase inhibitor 1 (TIMP1) Biomarker Activity (AID 2283062); details: primary human foreskin fibroblasts; actives raise or lower the signal
Procedure, shortened: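 Primary human foreskin fibroblasts in the hDFCGF system were dosed with compound for 24 h, then TIMP-1 was measured by ELISA. Activity was fitted bidirectionally relative to DMSO control; parallel SRB staining assessed cytotoxicity.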

[2] = read-out: Monokine induced gamma interferon (MIG), CXCL9 (gene 4283); assay: BSK_hDFCGF_MIG: BioMAP Diversity Plus: hDFCGF Assay for Monokine induced gamma interferon (MIG) Biomarker Activity (AID 2283063); details: primary human foreskin fibroblasts; actives raise or lower the signal
Procedure, shortened: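 ELISA read-out of MIG from primary human dermal fibroblasts 24 h post-dosing. Gain or loss of signal fitted bidirectionally, DMSO as baseline.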

[3] = read-out: Matrix Metallopeptidase 1 (MMP1), MMP1 (gene 4312); assay: BSK_hDFCGF_MMP1: BioMAP Diversity Plus: hDFCGF Assay for Matrix Metallopeptidase 1 (MMP1) Biomarker Activity (AID 2283064); details: primary human foreskin fibroblasts; actives raise or lower the signal
Procedure, shortened: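 ELISA read-out of MMP1 from human foreskin fibroblasts (primary skin cells), 24 h post-dose. Gain or loss of signal was fitted bidirectionally versus DMSO negative control; cytotoxicity was checked by SRB in parallel cultures.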

[4] = read-out: Vascular cell adhesion molecule 1 (VCAM1), VCAM1 (gene 7412); assay: BSK_hDFCGF_VCAM1: BioMAP Diversity Plus: hDFCGF Assay for Vascular cell adhesion molecule 1 (VCAM1) Biomarker Activity (AID 2283065); details: primary human foreskin fibroblasts; actives raise or lower the signal;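 as to AC50: VCAM-1 protein level quantified by ELISA after 24 h chemical exposure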
Procedure, shortened: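 Primary human foreskin fibroblasts (hDFCGF system) were dosed with chemical and VCAM-1 was measured by ELISA 24 h later. Bidirectional curve fitting used DMSO as negative control and activity baseline.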

[5] = read-out: Plasminogen activator inhibitor-1 (PAI1), SERPINE1 (gene 5054); assay: BSK_hDFCGF_PAI1: BioMAP Diversity Plus: hDFCGF Assay for Plasminogen activator inhibitor-1 (PAI1) Biomarker Activity (AID 2283066); details: primary human foreskin fibroblasts; actives raise or lower the signal
Procedure, shortened: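 Fibroblasts from human foreskin were treated with test chemical. After 24 h, PAI-1 was measured by ELISA. Activity was fitted in both directions relative to DMSO.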

[6] = read-out: Intercellular Adhesion Molecule 1 (ICAM1), ICAM1 (gene 3383); assay: BSK_KF3CT_ICAM1: BioMAP Diversity Plus: KF3CT Assay for Intercellular Adhesion Molecule 1 (ICAM1) Biomarker Activity (AID 2283067); details: primary human keratinocytes with fibroblasts; actives raise or lower the signal
Procedure, shortened: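 Human keratinocyte plus foreskin fibroblast primary co-culture was exposed to chemical for 24 h. ICAM-1 was then quantified by ELISA, and the data were fit bidirectionally against DMSO as the negative control and baseline.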

[7] = read-out: Interferon-gamma inducible Protein 10 (IP10), CXCL10 (gene 3627); assay: BSK_KF3CT_IP10: BioMAP Diversity Plus: KF3CT Assay for Interferon-gamma inducible Protein 10 (IP10) Biomarker Activity (AID 2283068); details: primary human keratinocytes with fibroblasts; actives raise or lower the signal
Procedure, shortened: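 Signal is secreted/surface IP-10 by ELISA in a human primary skin co-culture of keratinocytes and foreskin fibroblasts, taken 24 h post-dosing; DMSO served as negative control.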

[8] = BSK_KF3CT_SRB: Viability Assessment in the BioMAP Diversity Plus: KF3CT Assay (AID 2283069); details: primary human keratinocytes with fibroblasts;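 also: total protein by sulforhodamine B staining as a cytotoxicity measure; read 24 h after compound addition; fitted for both signal gain and loss against DMSO baseline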
Procedure, shortened: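 SRB read-out at 560 nm (0.1% stain, TCA-fixed cells) gauges overt cytotoxicity in a human skin keratinocyte–fibroblast co-culture 24 h post-dosing. Signal change was fitted bidirectionally relative to DMSO control.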

[9] = read-out: Interleukin-1 alpha (IL1a), IL1A (gene 3552); assay: BSK_KF3CT_IL1a: BioMAP Diversity Plus: KF3CT Assay for Interleukin-1 alpha (IL1a) Biomarker Activity (AID 2283070); details: primary human keratinocytes with fibroblasts; actives raise or lower the signal
Procedure, shortened: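 Primary skin co-culture (keratinocytes, foreskin fibroblasts), 24 h exposure; ELISA for IL-1a; bidirectional curve fit vs DMSO.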

[10] = read-out: TIMP metallopeptidase inhibitor 2 (TIMP2), TIMP2 (gene 7077); assay: BSK_KF3CT_TIMP2: BioMAP Diversity Plus: KF3CT Assay for TIMP metallopeptidase inhibitor 2 (TIMP2) Biomarker Activity (AID 2283071); details: primary human keratinocytes with fibroblasts; actives raise or lower the signal
Procedure, shortened: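 Chemicals were dosed onto human skin primary co-cultures of keratinocytes and foreskin fibroblasts, and TIMP-2 was measured by ELISA after 24 hours. Activity in either direction was fitted relative to DMSO.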

Measured: AC50

Oc1c(Cl)cc(Cl)cc1Cl
inactive: [1] | [2] | [3] | [4] | [5] | [6] | [7] | [8] | [9] | [10]

N#CCCC(Br)(C#N)CBr (stereo not given)
active: [1] 4.28 µM | [2] 6.19 µM | [3] 11.8 µM | [4] 3.74 µM | [6] 26.8 µM | [7] 33.1 µM | [8] 20 µM | [9] 14.4 µM | [10] 20 µM

CC(C=O)Cc1ccc2c(c1)OCO2 (stereo not given)
inactive: [1] | [2] | [3] | [4] | [6] | [7] | [8] | [9] | [10]

Cc1cccc(OP(=O)(Oc2cccc(C)c2)Oc2cccc(C)c2)c1
inactive: [1] | [2] | [3] | [4] | [6] | [7] | [8] | [9] | [10]

NC(=O)CCl
inactive: [1] | [2] | [3] | [4] | [6] | [7] | [8] | [9] | [10]

O=C(CCl)NCO
inactive: [1] | [2] | [3] | [4] | [6] | [7] | [8] | [9] | [10]

CC(C)=CC1C(C(=O)OCc2cccc(Oc3ccccc3)c2)C1(C)C (stereo not given)
inactive: [2] | [3] | [6] | [7] | [8] | [9]
active: [1] 12.5 µM | [4] 12.4 µM | [10] 2.81 µM

Cc1ccc2nc3sc(=O)sc3nc2c1
active: [2] 7.3 µM | [4] 5 µM | [6] 3.16 µM | [9] 5 µM | [10] 2.5 µM
inactive: [1] | [3] | [7] | [8]

Oc1cc(Cl)c(Cl)cc1Cl
active: [4] 7.54 µM
inactive: [1] | [2] | [3] | [6] | [7] | [8] | [9] | [10]

Oc1cccc(-c2ccccc2)c1
active: [4] 31.6 µM | [9] 20 µM | [10] 35 µM
inactive: [1] | [2] | [3] | [6] | [7] | [8]

CC(C)N(C(=O)CCl)c1ccccc1
active: [1] 2.98 µM | [2] 3.85 µM | [3] 11.4 µM | [4] 1.43 µM | [6] 28.5 µM | [7] 20 µM | [8] 27.1 µM | [10] 14.2 µM
inactive: [9]

OCCN(CCO)CCO
inactive: [1] | [2] | [3] | [4] | [6] | [7] | [8] | [9] | [10]

c1ccc(-c2cccc(-c3ccccc3)c2)cc1
inactive: [2] | [6] | [7] | [8] | [10]
active: [1] 20 µM | [3] 5.57 µM | [4] 12.4 µM | [9] 7.05 µM

OC(Cc1ccccc1Cl)(Cn1[nH]cnc1=S)C1(Cl)CC1 (stereo not given)
active: [2] 33.3 µM | [4] 17.8 µM | [10] 11.1 µM
inactive: [1] | [3] | [6] | [7] | [8] | [9]

Cc1cc(C(C)(C)c2ccc(O)c(C)c2)ccc1O
active: [10] 12.2 µM
inactive: [1] | [2] | [3] | [4] | [6] | [7] | [8] | [9]

Cc1cc(Cl)ccc1N
inactive: [1] | [2] | [3] | [4] | [6] | [7] | [8] | [9] | [10]

O=S(=O)(C(Cl)(Cl)Cl)C(Cl)(Cl)Cl
active: [1] 1.72 µM | [2] 2.36 µM | [3] 2.8 µM | [4] 2.02 µM | [6] 2.15 µM | [7] 2.99 µM | [8] 2.48 µM | [9] 1.67 µM | [10] 2.25 µM

CC(C)O.CC(C)O.OCCN(CCO)CCO.OCCN(CCO)CCO.[Ti]
inactive: [1] | [4] | [6] | [8] | [9] | [10]
active: [2] 30.6 µM | [3] 24.8 µM | [7] 33.7 µM

COCC(=O)N(c1c(C)cccc1C)[C@H](C)C(=O)OC
inactive: [1] | [2] | [3] | [4] | [6] | [7] | [8] | [9] | [10]

O=S(=O)(c1ccc(Cl)cc1)c1cc(Cl)c(Cl)cc1Cl
active: [10] 12.7 µM
inactive: [1] | [2] | [3] | [4] | [6] | [7] | [8] | [9]

CCCCN(CCCC)C(=S)[S-].CCCCN(CCCC)C(=S)[S-].[Ni+2]
inactive: [1] | [2] | [3] | [4] | [6] | [7] | [8] | [9] | [10]

Cc1ccccc1OP(=O)(Oc1ccccc1C)Oc1ccccc1C
inactive: [6]
active: [1] 11.7 µM | [2] 12.8 µM | [3] 12.7 µM | [4] 6.18 µM | [7] 14.7 µM | [8] 20 µM | [9] 11.3 µM | [10] 5.54 µM

CCOC(=O)CCN(SN(C)C(=O)Oc1cccc2c1OC(C)(C)C2)C(C)C
active: [1] 33.5 µM | [2] 29.9 µM | [4] 29.7 µM
inactive: [3] | [6] | [7] | [8] | [9] | [10]

Cc1c([N+](=O)[O-])c(C)c([N+](=O)[O-])c(C(C)(C)C)c1[N+](=O)[O-]
active: [7] 32.4 µM
inactive: [1] | [2] | [3] | [4] | [6] | [8] | [9] | [10]

OCCCCO
inactive: [1] | [2] | [3] | [4] | [6] | [7] | [8] | [9] | [10]

CC(C)(C)c1cc([N+](=O)[O-])cc(C(C)(C)C)c1O
active: [7] 0.0652 µM | [10] 20 µM
inactive: [1] | [2] | [3] | [4] | [6] | [8] | [9]

Nc1c(Oc2ccccc2)cc(O)c2c1C(=O)c1ccccc1C2=O
active: [2] 15.6 µM | [4] 15.8 µM | [10] 0.549 µM
inactive: [1] | [3] | [6] | [7] | [8] | [9]

Cc1ccccc1OP(=O)(Oc1ccccc1)Oc1ccccc1
inactive: [6] | [7] | [8]
active: [1] 14.5 µM | [2] 20 µM | [3] 27.4 µM | [4] 5.06 µM | [9] 20 µM | [10] 14.4 µM

CCOC(=O)C(SP(=S)(OC)OC)c1ccccc1 (stereo not given)
active: [4] 20 µM
inactive: [1] | [2] | [3] | [6] | [7] | [8] | [9] | [10]

c1ccc2sc(SNC3CCCCC3)nc2c1
inactive: [1] | [2] | [3] | [4] | [6] | [7] | [8] | [9] | [10]

CCOP(=S)(OCC)SCS(=O)(=O)C(C)(C)C
inactive: [1] | [2] | [3] | [4] | [6] | [7] | [8] | [9] | [10]

C[C@]12CC[C@@H](O)C[C@@H]1CC[C@@H]1[C@@H]2CC[C@]2(C)C(=O)CC[C@@H]12
inactive: [1] | [2] | [3] | [4] | [6] | [7] | [8] | [9] | [10]

O=C(O)COc1cc(Cl)c(Cl)cc1Cl
inactive: [1] | [2] | [3] | [4] | [6] | [7] | [8] | [9] | [10]

N#Cc1cccnc1
inactive: [1] | [2] | [3] | [4] | [6] | [7] | [8] | [9] | [10]

CCOP(=O)(OCC)OC(=CCl)c1ccc(Cl)cc1Cl
inactive: [6]
active: [1] 30.1 µM | [2] 30.7 µM | [3] 31.5 µM | [4] 36.8 µM | [7] 32.8 µM | [8] 35.2 µM | [10] 25.7 µM
